Among the data in PubChem BioAssay (NCATS) are Potency values, retold here.

Records with an inconclusive call do not appear. Activity calls are given as the source filed them. Calls come from the whole dose curve; as a rule, active = well fitted inhibition curve with a large enough effect in the repeat runs; inconclusive = weak or mixed curves; inactive = flat fitted curve, though single readings scatter.
Potency is the fitted concentration of half-maximal effect.

Sequence of Cytochrome P450 2D6 (Homo sapiens) (P10635 whole entry, looked up): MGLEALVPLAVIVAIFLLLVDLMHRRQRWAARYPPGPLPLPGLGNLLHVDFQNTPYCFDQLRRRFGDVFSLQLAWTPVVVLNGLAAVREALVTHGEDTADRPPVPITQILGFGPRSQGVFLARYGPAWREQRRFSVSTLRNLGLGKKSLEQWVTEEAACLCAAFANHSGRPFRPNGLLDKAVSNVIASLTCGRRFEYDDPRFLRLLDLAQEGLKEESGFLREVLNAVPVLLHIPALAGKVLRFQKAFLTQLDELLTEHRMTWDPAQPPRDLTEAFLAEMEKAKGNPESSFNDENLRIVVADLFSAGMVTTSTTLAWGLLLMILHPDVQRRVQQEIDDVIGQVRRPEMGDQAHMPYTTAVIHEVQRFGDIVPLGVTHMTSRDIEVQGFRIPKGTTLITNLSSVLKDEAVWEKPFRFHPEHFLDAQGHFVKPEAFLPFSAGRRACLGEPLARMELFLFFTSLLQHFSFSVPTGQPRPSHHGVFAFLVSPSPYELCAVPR

The experiment addresses Cytochrome P450 2D6 (Homo sapiens) (UniProt P10635). As to the kind of experiment: Cytochrome P450 family 2 subfamily D member 6 (CYP2D6) small molecule antagonists: luciferase biochemical (cell-free) qHTS assay (AID 1645840). Note: nearly all actives have a fitted effect of over 55% in size. Conditions: P450-Glo CYP2D6 enzyme, luciferin luminescence, 1 h; series mostly up to 57.4 µM. As to the method:
National Center for Advancing Translational Sciences [NCATS] Assay Overview: Cytochrome P450 (CYP) enzymes are membrane-bound hemeproteins that play a key role in metabolism of drugs and xenobiotics. Assaying the effect of chemicals on CYP isozymes is useful to minimize the adverse drug reactions and toxicities in drug development process. Chemical compounds were tested for their effect on CYP enzyme activities by using P450-Glo (TM) screening systems (Promega Corporation, Madison, WI). These systems provide a luminescent method containing proluciferin substrates and are converted to luciferin products by CYP isozymes. The luciferin products formed are detected with a luciferin detection reagent, and the amount of light produced is proportional to CYP activity. P450-Glo (TM) CYP2D6 screening system (Catalog. No. V9890) was used to detect the compounds that interfere in CYP2D6 activity.
Assay Protocol Summary: Two ul of enzyme-substrate mix was dispensed into medium binding white/solid 1536-well plates (Greiner Bio-One North America Inc., Monroe, NC) using a Flying Reagent Dispenser (FRD, Aurora Discovery, San Diego, CA). […] The assay plates were incubated at room temperature for 10 min. Then 2 ul of NADPH regeneration solution was added to each well of the assay plates using an FRD and incubated at room temperature for 1 h. The reaction was stopped by adding 4 ul of detection reagent using an FRD and after 20 min incubation at room temperature, the luminescence signal was measured using a ViewLux plate reader (Perkin Elmer, Shelton, CT). Data were expressed as relative luminescence units.
As for `C[C@@H](NC(=O)c1ccc(C#Cc2cccc(F)c2)cn1)C(C)(C)O`, the Potency entry is “inactive”.

For `CN(C)C(=O)COC(=O)c1cc(-c2ccc(C3CCNCC3)cc2)c2ccc(-c3ccc(C(F)(F)F)cc3)cc2c1`, the Potency is 10.7 µM (active).

As for `Nc1nccc(-c2c(-c3ccc(F)cc3)ncn2C2CCCCC2)n1`, the Potency was 15.1 µM (active).

`CN(C)C(=O)NC1(c2ccccc2)CCN(CCC[C@]2(c3ccc(Cl)c(Cl)c3)CCCN(C(=O)c3ccccc3)C2)CC1`: the Potency is 3.38 µM (active).

With `COc1ccc(N2CCN(C(=O)c3cc4c(s3)-c3ccccc3S(=O)(=O)C4)CC2)cc1`, the Potency result was “inactive”.

On to `O=C(NCCN1CCC(n2c(=O)[nH]c3ccccc32)CC1)c1cc2cc(F)ccc2[nH]1`, for which the Potency was 15.1 µM (active).

In the case of `COc1ccc(CNc2nc(N(CCO)CCO)nc3c2ncn3C(C)C)cc1`, the Potency entry is “inactive”.

Consider `COc1ccccc1N1CCN(CC(C(=O)NC(C)(C)C)c2ccccc2)CC1` (stereo not given), for which the Potency was 1.69 µM (active).

Take `O=c1cc(N2CCOCC2)nc2c3ccccc3ccn12`: the Potency was 19 µM (active).

With `CC(C)(C)OC(=O)c1ncn2c1C(C)(C)Nc1ccccc1-2`, the Potency entry was “inactive”.

In the case of `Cc1cc(C(=O)Cn2cc(C#N)ccc2=O)c(C)n1Cc1ccccc1`, the Potency entry was “inactive”.

Consider `CCC(CC)Nc1nc(C)c(-c2ccc(OC(F)(F)F)cc2OC)nc1OC`, for which the Potency result was “inactive”.

As to `C[C@@H](Nc1ncnc2[nH]c(-c3ccc(O)cc3)cc12)c1ccccc1`, the Potency is 1.34 µM (active).

In the case of `CN(C)CCn1cc(-c2ccc(F)cc2)c(-n2cccc2)n1`, the Potency is 15.1 µM (active).

Turning to `COc1cc(N2CCC(N)CC2)ccc1Nc1ncc(Cl)c(-c2c[nH]c3ccccc23)n1`, the Potency is 21.3 µM (active).

`Cc1[nH]c2ccccc2c1CCNC(=O)c1cccs1`: the Potency was 23.9 µM (active).

In the case of `Nc1nc2c(s1)CCN(Cc1ccc(Cl)cc1)CC2`, the Potency was 1.9 µM (active).

For the compound `O=C(c1ccc(Cl)cc1)N1CCN(c2ccnc3cc(Cl)ccc23)CC1`, the Potency is 8.49 µM (active).

Turning to `COc1ccc(S(=O)(=O)Nc2c(C)cc(C)cc2C)cc1`, the Potency result is “inactive”.

For the compound `N#CC(CCCN1CCC(O)(c2ccc(Cl)cc2)CC1)(c1ccccc1)c1ccccc1`, the Potency is 0.536 µM (active).

Take `COc1ccncc1C(=O)NC(=O)Nc1ccc(-c2ccccc2)c(C(F)(F)F)c1`: the Potency was 19 µM (active).

On to `N[C@@H]1c2cccnc2[C@H](OC(=O)N2CCC(n3c(=O)[nH]c4ncccc43)CC2)CC[C@H]1c1cccc(F)c1F`, for which the Potency was 6.74 µM (active).

Regarding `Nc1nc2c(c(N3CC[C@@H](N)C3)n1)CCCc1ccccc1-2`, the Potency was 3.38 µM (active).

Consider `COc1cc2c(cc1OC(C)C)[C@H](c1ccc(Cl)cc1)N(c1ccc(N(C)CC3CCC(N4CCN(C)C(=O)C4)CC3)cc1)C(=O)C2` (stereo not given in full), for which the Potency is 21.3 µM (active).

`COc1ccc(C(=O)Nc2c(Cl)cncc2Cl)cc1OC1CCCC1`: the Potency entry was “inactive”.

Turning to `O=C(COc1ccc(C(=O)c2ccccc2)cc1)NC1CCN(Cc2ccccc2)CC1`, the Potency was 0.338 µM (active).

For the compound `CC(C)Oc1ccc(-c2cnc3c(-c4ccnc5ccccc45)cnn3c2)cc1`, the Potency result was “inactive”.

Consider `CC(C)(Cc1nc(-c2ccc(O)cn2)no1)C(=O)NC1=C(C(=O)O)CCCC1`, for which the Potency entry is “inactive”.

On to `COC1CCN(C(=O)c2cc(Cc3n[nH]c(=O)c4ccccc34)ccc2F)CC1`, for which the Potency result is “inactive”.

Consider `CC[C@@H](Nc1c(Nc2cccc(C(=O)N(C)C)c2O)c(=O)c1=O)c1cc(C(C)C)co1`, for which the Potency was 16.9 µM (active).

As to `C=C1CCN([C@H](C)[C@](O)(Cn2cncn2)c2ccc(F)cc2F)CC1`, the Potency was 23.9 µM (active).

`COc1cc(F)c(C(C)C)cc1-c1ccc(C(F)(F)F)cc1CN1C(=O)OC(c2cc(C(F)(F)F)cc(C(F)(F)F)c2)C1C` (stereo not given): the Potency entry was “inactive”.

For the compound `Fc1ccc(-c2nc(C3CCNCC3)sc2-c2ccnc(NC3CC3)n2)cc1`, the Potency was 6.01 µM (active).

On to `CCC1C(=O)N(C)c2cnc(Nc3ccc(C(=O)NC4CCN(C)CC4)cc3OC)nc2N1C1CCCC1` (stereo not given), for which the Potency result is “inactive”.

In the case of `Cc1nc2c(C(F)(F)F)cccc2nc1-c1ccc(-c2cccc(S(C)(=O)=O)c2)cc1`, the Potency entry is “inactive”.

With `CCNC(=O)c1noc(-c2cc(Cl)c(O)cc2O)c1-c1ccc(OC)cc1`, the Potency was 26.8 µM (active).

Regarding `O=C(COc1ccc2ccccc2c1Br)Nc1cccnc1`, the Potency is 0.301 µM (active).

For the compound `O=c1[nH]c2cccc(N3CCN(Cc4ccc(-c5ccccc5)cc4)CC3)c2o1`, the Potency is 8.49 µM (active).

In the case of `CCCN(CCc1ccsc1)C1CCc2c(O)cccc2C1` (stereo not given), the Potency is 0.338 µM (active).

`O=C(NCc1cccs1)c1cc2nc(-c3ccco3)cc(C(F)(F)Cl)n2n1`: the Potency was 7.56 µM (active).
